Screens as filed in PubChem.
Shown are actives, neighbours in structure and some others; about 6.2% of the full set was active somewhere.
ATXN2 expr inh = inhibitors of ATXN2 expression; HEK-293 ATXN2-luciferase reporter, luminescence, 24 h; Potency, µM (top dose mostly 57 µM), without a hit: at the top dose activity change, negative = inhibition, usual class: inhibitors; hit rate 0.72% among 360,000; AID 1745845; also: % is scaled to controls: 0 for no effect and ±100 for the full control effect; nearly all actives have a fitted effect of over 55% in size
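ATXN2-luciferase reporter cells (luciferase flanked by upstream and downstream ATXN2 gene portions) were treated 24 h at 37 °C with compounds at up to 57 uM. SteadyGlo luminescence gave expression; GF-AFC fluorescence gave viability.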
HT1080-NT tox = kills 2HG-producing HT-1080-NT fibrosarcoma cells | Potency, µM (titrated, usually from 46.1 µM), without a hit: top-dose activity, negative = less viability, hits mostly cytotoxic | HT-1080-NT fibrosarcoma viability, CellTiter-Glo ATP luminescence, 48 h | hit rate 1.6% among 360,000;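 also: NT is the 2HG producing partner of a matched IDH1 knockdown line; 0% = DMSO-treated cells and -100% = media-only wells without cells; nearly all actives have a fitted effect of over 55% in size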
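Luminescent CellTiter-Glo readout after 48 hours of compound exposure at 37 degrees C defined viability of HT-1080-NT cells. Activity was normalized to DMSO wells and cell-free media wells; concentration-response curves were fitted and assigned curve classes.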
HT1080 IDH1KD tx = HT-1080 IDH1 knockdown cell toxicity (counter line). HT-1080 IDH1 knockdown viability, ATP luminescence, 48 h. Potency, µM (doses to about 46.1 µM), for inactives: at the top dose activity, negative = toxicity, usual class: cytotoxic. hit rate 2% among 360,000;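 also: 0% = DMSO wells and -100% = cell-free medium wells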
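CellTiter-Glo luminescence after 48 h compound exposure at 37 degrees C of IDH1-knockdown HT-1080 cells in 5% FBS RPMI. %Activity scaled between DMSO wells and cell-free media wells, with curves fitted and assigned curve classes.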
KB-V1 cytotox = kills drug-selected multidrug resistant KB-V1 cells | KB-V1 MDR cells viability, CellTiter-Glo, 72 h | Potency, µM (highest dose often 46.1 µM), usual class: cytotoxic | hit rate 3.4% among 400,000; also: % is scaled to controls: 0 for no effect and ±100 for the full control effect; nearly all actives have a fitted effect of over 60% in size
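Compound-treated KB-V1 multidrug-resistant cells, 72 h, 37 degrees C; viability by CellTiter-Glo. Fitted qHTS curves give the values.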
ATXN viability = viability counter-screen for ATXN expression inhibitors; AID 651635; S2 cells (HEK-293 line with an ATXN2-luciferase reporter) viability, CellTiter-Fluor protease fluorescence, 24 h; hit rate 0.49% among 400,000; Potency, µM (highest dose often 56.7 µM), hits mostly cytotoxic; also: nearly all actives have a fitted effect of over 40% in size
KB-3-1 tox = kills parental KB-3-1 adenocarcinoma cells; hit rate 1.4% among 400,000; Potency, µM (doses to about 46.1 µM), hits mostly cytotoxic; KB-3-1 viability, CellTiter-Glo ATP luminescence, 72 h; AID 1347075; also: % is scaled to controls: 0 for no effect and ±100 for the full control effect; nearly all actives have a fitted effect of over 60% in size
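Cytotoxicity measured as CellTiter-Glo luminescence after 72 h at 37 C. Compound titrations were pinned onto drug-naive KB-3-1 parental adenocarcinoma cells grown in DMEM with 10% FBS, and normalized data fitted to concentration-response curves.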
Numbers without * were called inactive; i = inactive; u = inconclusive; x = no result given; [ ] = remark or other dose. Calls follow the shape of the dose curve; as a rule, active = well fitted curve in the direction sought with a large enough effect; inconclusive = small, poorly fitted or top-dose-only effect, or another doubt; inactive = no such curve, though single readings can be large; an effect the other way counts as inactive or inconclusive. Potency is read from the fitted curve at half-maximal effect.

SMILES	ATXN2 expr inh	HT1080-NT tox	HT1080 IDH1KD tx	KB-V1 cytotox	ATXN viability	KB-3-1 tox
COc1ccc(C(O)c2nccc3cc(OC)c(OC)cc23)cc1OC (centres undefined)	1%	-13%	-14%	8.2µM*	i	u
COc1ccc([C@H]2CC(=O)C=C(c3cc(Br)ccc3OC)C2)cc1	u	-18%	u	u	i	u
CC(C)c1nc(SCC(=O)N2CCCC2)c2ccccc2n1	8%	-7%	-29%	21µM*	i	i
Cc1ccc2c(c1)CN(C(=O)CC(c1ccccc1)c1ccco1)CC(C)O2 (centres undefined)	x	x	x	x	i	x
CCC1Oc2ccc(C)cc2N(CC(=O)N(Cc2ccc3c(c2)OCO3)CC2CCCO2)C1=O (centres undefined)	3%	-1%	-9%	6.5µM*	i	i
Cc1cccc(NCc2nnc3n2CCCCC3)c1C	17%	x	x	i	i	i
COc1cccc2c1C(=N)c1c(O)c3c(c(O)c1C2=O)CC(O)(C(C)=O)CC3OC1CC(N)C(O)C(C)O1 (centres undefined)	1.2µM*	21µM*	21µM*	u	u	u
COc1ccccc1-c1cc(=O)c2c(O)ccc([N+](=O)[O-])c2o1	6%	5%	14%	4.6µM*	i	21µM*
COc1ccc(C(=O)NCc2nnc(SCC(=O)Nc3ccccc3)n2-c2ccc(F)cc2)cc1	-4%	x	x	i	u	i
O=C(O)CSc1nnc(COc2ccccc2)n1-c1ccccc1	x	11%	-1%	i	u	i
COC(=O)c1sc(-c2ccc(C(C)(C)C)cc2)cc1NC(=O)COCC(=O)O	-5%	16µM*	21µM*	i	u	i
COc1ccc(NS(=O)(=O)c2ccc(SC)cc2)c(OC)c1	-9%	-16%	-17%	18µM*	i	i
COC(=O)c1c(NC(=O)CSc2nnnn2-c2ccccc2)sc2c1CCC(C(C)(C)C)C2 (centres undefined)	10%	14%	2%	15µM*	i	i
Cc1cc(Oc2ccc(Cl)cc2Cl)nc(C#N)n1	x	-19%	-26%	x	x	x
CN(C)/C(CN1CCOCC1)=C1\N=C(c2ccccc2)OC1=O	6%	3%	7%	16µM*	u	i
C(=N\Nc1nc2ccccc2[nH]1)/c1ccc2c(c1)OCCO2	x	-8%	u	i	i	u
COc1cc2nc(N3CCCC(O)C3)c(CNCc3ccccc3F)cc2c(OC)c1OC (centres undefined)	x	x	x	x	i	x
O=C(CN1C(=O)c2ccccc2S1(=O)=O)c1ccc2c(c1)OCCO2	x	-4%	-3%	i	i	i
CNC(=O)c1ccc(Nc2nnc(-c3ccc(C)c(S(=O)(=O)NC(C)(C)C)c3)c3ccccc23)cc1	-1%	x	x	i	i	i
O=C(CSc1nnc(Cn2c(=O)sc3ccccc32)n1CCc1ccccc1)N1CCOCC1	3%	22%	-1%	18µM*	i	i
CN(C)CCNc1ncnc2sc(-c3ccccc3)cc12	u	u	u	i	i	i
Cc1ccc2c(c1)N(CC(=O)OC(CC(C)C)C(=O)NC1CCCC1)C(=O)CO2 (centres undefined)	-9%	5%	-22%	3.7µM*	i	i
COc1ccc(N2C(=O)[C@@H]3C[C@H]2CN3Cc2cccn2-c2ccc(Cl)cn2)c(C)c1	x	x	x	x	i	x
CN(C)CCNC(=O)c1cccc(-c2cnc3c(NC=O)cc(-c4cc(F)c(F)c(F)c4)cn23)c1	u	u	18µM*	i	x	i
O=C(NCc1cccnc1)Nc1ccc(Br)cc1	14%	13%	18%	i	i	i
CSc1ncc(C(=O)Nc2ccc(C)c(Cl)c2)c(-c2ccccc2)n1	13%	x	x	i	i	i
